Screening results deposited in PubChem BioAssay by National Center for Advancing Translational Sciences (NCATS).
An excerpt weighted towards active compounds, which were near 19% of everything screened.
TDP1 cell noCPT – qHTS for Inhibitors of human tyrosyl-DNA phosphodiesterase 1 (TDP1): qHTS in cells in absence of CPT; DT40 Tdp1-/- hTDP1 cells, no CPT, ATP luminescence, 48 h; Potency, µM (top dose mostly 46.2 µM), most hits filed as inhibitors; actives 15% (n = 420,000); AID 686978, 2013; note: nearly all actives have a fitted effect of over 55% in size
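Chicken DT40 Tdp1-/- cells complemented with human TDP1, screened without camptothecin (DMSO vehicle only), 400 cells/well. Compounds pin-transferred, cells incubated at 37 °C for at least 48 hr. Growth read as ATP-dependent luminescence (CellTiter-Glo, 30 min at RT).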
ASM inhibitor – inhibitors of human secretory acid sphingomyelinase; P17405; placental ASM, HMU-PC fluorogenic substrate, 60 min; Potency, µM (doses to about 57.5 µM), actives largely listed as inhibitors; actives 0.006% (n = 340,000)
Target sequence (P17405 47-631 limits assumed): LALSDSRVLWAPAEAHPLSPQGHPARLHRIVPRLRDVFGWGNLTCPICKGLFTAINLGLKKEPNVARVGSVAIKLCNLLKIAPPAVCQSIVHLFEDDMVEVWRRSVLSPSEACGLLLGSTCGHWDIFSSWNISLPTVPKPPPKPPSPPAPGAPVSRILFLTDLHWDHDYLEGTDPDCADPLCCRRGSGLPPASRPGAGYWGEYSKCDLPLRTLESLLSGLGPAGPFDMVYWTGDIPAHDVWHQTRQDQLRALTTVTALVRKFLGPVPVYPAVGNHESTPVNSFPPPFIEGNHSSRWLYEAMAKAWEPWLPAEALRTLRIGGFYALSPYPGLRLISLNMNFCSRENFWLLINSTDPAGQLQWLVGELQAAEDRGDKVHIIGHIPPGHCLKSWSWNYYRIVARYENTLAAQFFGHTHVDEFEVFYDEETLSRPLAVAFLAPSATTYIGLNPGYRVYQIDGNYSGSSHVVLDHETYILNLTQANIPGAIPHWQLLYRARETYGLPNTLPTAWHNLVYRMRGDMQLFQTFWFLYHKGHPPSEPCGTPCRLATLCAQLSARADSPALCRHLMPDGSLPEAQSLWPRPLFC
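Fluorescence read-out (Ex 386 nm, Em 447 nm) after stopping the reaction at pH 10. Enzyme: ASM from human placenta; substrate HMU-PC0, 9 uM final; 60 min, 37 °C. Compound preincubation 10 min, ambient temperature.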
IL-1B inflam inh – inflammasome signaling inhibition, IL-1 beta readout; THP-1 LPS/ATP IL-1B secretion, AlphaLISA, 16 h; hits give low values; activity change, % at 57.5 µM; actives 4.7% (n = 360,000); AID 743279; in the data active = activity change below about -50%; inconclusive = mostly about -30% to -49%
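THP-1 cells pretreated 1 hr with compounds (up to 57.5 uM final), then stimulated with LPS (250 ng/mL final) plus ATP (1.25 mM final); secreted IL-1B measured by AlphaLISA after 16 hr, decreased signal indicating inhibition.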
TGFb SMAD3 inh – TGF-b pathway inhibition; AID 588855; actives 1.2% (n = 410,000); HepG2 CAGA-GFP TGF-b/SMAD3 reporter, GFP fluorescence, 18 h; TGF-beta stimulated, 500 pg/mL final; Potency, µM (titrated, usually from 46.1 µM), usual class: inhibitors; note: nearly all actives have a fitted effect of over 65% in size
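Inhibition was scored as loss of TGF-beta-induced (500 pg/mL final, 18 hours, 37 degrees C) GFP in HEPG2 cells carrying a CAGA-GFP reporter, in DMEM with 1% FBS. Well GFP was summed per cell; Activity was normalised to unstimulated and stimulated DMSO wells, then concentration-response fitting.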
HepG2 tox – HepG2 cytotoxicity, counter-screen for TGF-b inhibitors. HepG2 CAGA-GFP viability, ATP luminescence, 18 h. Potency, µM (series often up to 46.1 µM), actives largely listed as cytotoxic. actives 0.76% (n = 410,000)
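HepG2 CAGA-GFP cells (1000/well, DMEM with 1% FBS) received compound, then TGF-beta at 500 pg/mL final, and were incubated 18 hours at 37 degrees C. Viability was read by CellTiter-Glo luminescence. Media-only wells were set as complete cell-killing and DMSO as no toxicity.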
DT40 TDP1 CPT – DT40-hTDP1 cell growth loss with CPT. Potency, µM (highest dose often 46.2 µM), most hits filed as inhibitors. chicken DT40 Tdp1-/-;hTDP1 cells + 20 nM CPT, ATP luminescence, 48 h. actives 12% (n = 420,000); note: nearly all actives have a fitted effect of over 55% in size
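Chicken DT40 Tdp1-/- cells stably complemented with human TDP1 were seeded at 400 cells/well in medium containing 20 nM camptothecin, exposed to pin-transferred compounds, and grown at 37 °C for at least 48 hr. Viability was read as ATP luminescence.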
Of the large screens only hits and unclear results are named; the others gave an inactive call; ! = not confirmed by another sample. Unless noted, calls come from the whole dose curve; as a rule, active = well fitted curve in the direction sought with a large enough effect; inconclusive = small, poorly fitted or top-dose-only effect, or another doubt; inactive = no such curve, though single readings can be large; an effect the other way counts as inactive or inconclusive.

CCOC(=O)[C@H]1[C@H]2COc3ccc(Cl)cc3[C@@H]2N2C(=O)CN(Cc3ccco3)C(=O)[C@@]12C	TDP1 cell noCPT inconclusive, DT40 TDP1 CPT 25.9µM
Cc1ccc(C(=O)NCC(=O)Nc2ncccc2C)s1	none
COC(=O)c1sccc1S(=O)(=O)N1CCC(n2c(CC3CCCC3)nc3cccnc32)CC1	none (no result: ASM inhibitor, IL-1B inflam inh, TGFb SMAD3 inh, HepG2 tox)
CC(=O)Nc1cccc(NC(=O)CSc2ncc(C(=O)Nc3ccc(F)cc3)c(=O)n2C)c1	TDP1 cell noCPT 11.6µM, IL-1B inflam inh -99.9, DT40 TDP1 CPT 14.6µM
CC(=O)C1=CCC(c2ccc(Cl)cc2)N(S(=O)(=O)c2ccc(C)cc2)C1 (stereo not given)	TDP1 cell noCPT 16µM, IL-1B inflam inh -57!, TGFb SMAD3 inh inconclusive, DT40 TDP1 CPT inconclusive (no result: ASM inhibitor)
CCCS(=O)(=O)NC(=O)C1(C)CCCN(C(=O)CCc2cccs2)C1 (stereo not given)	none (no result: ASM inhibitor)
COc1ccccc1CCc1nnc(CCC(=O)N(C)Cc2cccc3cnccc23)o1	TDP1 cell noCPT 23µM, DT40 TDP1 CPT inconclusive
CCOc1ccccc1N1CCN(C(=O)c2cc(-c3cc(OC)ccc3OC)nc3ccccc23)CC1	TDP1 cell noCPT 13µM, IL-1B inflam inh inconclusive, DT40 TDP1 CPT 23µM
Cc1ccccc1C(=O)NNC(=S)NC(=O)c1cccs1	TDP1 cell noCPT 18.4µM, TGFb SMAD3 inh inconclusive, DT40 TDP1 CPT 20.6µM
CCCC(=O)N1CCCC1(C)C(=O)NCc1ccc(SC)cc1 (stereo not given)	none (no result: ASM inhibitor)
CC(C)C(NS(=O)(=O)c1ccccc1)C(=O)N1CCN(C(=O)c2ccco2)CC1 (stereo not given)	none
O=C(CCS(=O)(=O)c1nc(-c2cccs2)cc(C(F)(F)F)n1)Nc1cccc(O)c1	TDP1 cell noCPT 5.2µM, TGFb SMAD3 inh inconclusive, DT40 TDP1 CPT 2.3µM (no result: ASM inhibitor, IL-1B inflam inh)
COc1ccc(-c2ccc(CN3C(C(C)C)C(=O)N(Cc4cn(CCC5OCCO5)nn4)CCS3(=O)=O)cc2)cc1 (stereo not given)	TDP1 cell noCPT 8.2µM, DT40 TDP1 CPT 9.2µM (no result: ASM inhibitor)
CC(C)OCCCNc1ncnc2sc3c(c12)CCCC3	TDP1 cell noCPT 23µM, TGFb SMAD3 inh inconclusive, DT40 TDP1 CPT 21µM (no result: ASM inhibitor, IL-1B inflam inh)
CCOC(=O)/C(=C\c1ccc([N+](=O)[O-])o1)NC(=O)c1ccccc1	TDP1 cell noCPT 18µM, TGFb SMAD3 inh inconclusive, HepG2 tox 11µM, DT40 TDP1 CPT 23µM
CC(/C=C1\SC(=S)N(CC(=O)N2CCN(c3ccccc3)CC2)C1=O)=C\c1ccccc1	TDP1 cell noCPT 20.6µM, DT40 TDP1 CPT 20.6µM
COc1ccc(NC(=O)Cn2nc3c(cc2=O)CCCC3)cc1Cl	none (no result: ASM inhibitor, IL-1B inflam inh)
O=C(NCCc1c[nH]c2ccccc12)C(=O)NCC(c1cccnc1)N1CCN(c2ccccc2)CC1 (stereo not given)	TDP1 cell noCPT 16.4µM, DT40 TDP1 CPT 18.4µM
COc1cc(C(=O)NCC(c2cccs2)N2CCOCC2)cc(Br)c1OCc1ccccc1 (stereo not given)	TDP1 cell noCPT 9.2µM, TGFb SMAD3 inh inconclusive, DT40 TDP1 CPT 9.2µM
O=[N+]([O-])c1ccc(NCCOc2ccccc2Cl)nc1	IL-1B inflam inh -65.6
Cn1nc(C(C)(C)C)cc1C(=O)N1CCCCC1c1cc(C(=O)Nc2cccc3c2CCCC3)no1 (stereo not given)	TDP1 cell noCPT inconclusive, TGFb SMAD3 inh inconclusive, DT40 TDP1 CPT inconclusive (no result: ASM inhibitor)
Cc1nc(NC(=O)c2ccccc2)sc1-c1cc(C(=O)N2CCOCC2)nn1Cc1ccccc1	DT40 TDP1 CPT 21µM (no result: ASM inhibitor)
Cc1[nH]c2ccccc2c1C(=O)CN1C(=O)C(=O)N(Cc2ccco2)C1=O	none
CCOC(=O)[C@]12CCC=C1N(Cc1ccco1)C(=O)[C@H](CC(=O)NCc1cccc3ccccc13)C2	none (no result: ASM inhibitor, TGFb SMAD3 inh, HepG2 tox)
CN1C(=O)/C(=C/c2ccc3c(c2)OCO3)N=C1c1ccccc1	DT40 TDP1 CPT inconclusive
O=C(NC(c1ccc(Cl)cc1)c1cc(Cl)c2cccnc2c1O)c1cccnc1 (stereo not given)	TDP1 cell noCPT 4.11µM, IL-1B inflam inh inconclusive, TGFb SMAD3 inh inconclusive, DT40 TDP1 CPT 5.17µM (no result: ASM inhibitor)
Cc1nc(-c2ccc(F)cc2)sc1CCNC(=O)c1ccco1	TDP1 cell noCPT inconclusive, TGFb SMAD3 inh inconclusive, DT40 TDP1 CPT inconclusive (no result: ASM inhibitor, IL-1B inflam inh)
COc1ccc(C(=O)/C=C2/c3ccccc3CC(C)(C)N2C)cc1OC	TDP1 cell noCPT 16.4µM, DT40 TDP1 CPT inconclusive
COc1ccc(S(=O)(=O)N2CCOC2CNC(=O)C(=O)NCC(C)C)cc1OC (stereo not given)	none
CCCc1nc(SCC(=O)N2CCCc3ccccc32)c2c(=O)n(C)c(=O)n(C)c2n1	TDP1 cell noCPT 23.1µM, ASM inhibitor inconclusive, TGFb SMAD3 inh inconclusive, DT40 TDP1 CPT 25.9µM
COc1ccc(/C=N/NS(=O)(=O)c2ccccc2)cc1OC	TDP1 cell noCPT 23µM, DT40 TDP1 CPT 21µM
